Compound activity: PubChem BioAssay, several laboratories
Rv3671c inh: inhibitors of M. tuberculosis serine protease Rv3671c; P9WHR9; AID 2606; hit rate 0.048% among 320,000; inhibition, % at 5.96 µM; in the data active = inhibition above about 38%;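 also: extracellular domain of Rv3671c used as enzyme; 0% = enzyme with DMSO and 100% = no enzyme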
RecA splice inh: inhibitors of M. tuberculosis RecA intein splicing. P9WHJ3. inhibition, % (no concentration beside the values). AID 2221. cell-free RecA intein splicing, fluorescence. hit rate 0.75% among 290,000; in the data active = inhibition above about 30%; inconclusive = no clear call, values can overlap the other calls;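 also: 0% = vehicle wells and 100% = reference inhibitor control wells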
Mtb hypoxia rep: inhibitors of hypoxia-regulated fluorescent reporter in Mycobacterium tuberculosis; AID 1159583; fluorescence inhibition, % (test concentration not listed); hit rate 0.1% among 300,000; M. tuberculosis hypoxia-regulated fluorescent reporter, fluorescence; in the data active = fluorescence inhibition mostly above about 23%, no sharp cut-off; inactive = mostly below about 17%
FadD28 FP inh: M. tuberculosis FadD28 bisubstrate binding inhibition | FadD28 bisubstrate probe binding, fluorescence polarization | inhibition, % at 12.5 µM | hit rate 0.22% among 360,000; in the data active = inhibition above about 8.5%, passing the limit was not always enough; inconclusive = no clear call, values can overlap the other calls
Mtb UGM inh: inhibitors of M. tuberculosis UDP-galactopyranose mutase; inhibition, % at 10 µM; purified UGM, fluorescence polarization probe displacement; hit rate 0.06% among 320,000; in the data active = inhibition above about 10%, passing the limit was not always enough; inconclusive = no clear call, values can overlap the other calls
Target sequence (P9WIQ1 whole entry, looked up): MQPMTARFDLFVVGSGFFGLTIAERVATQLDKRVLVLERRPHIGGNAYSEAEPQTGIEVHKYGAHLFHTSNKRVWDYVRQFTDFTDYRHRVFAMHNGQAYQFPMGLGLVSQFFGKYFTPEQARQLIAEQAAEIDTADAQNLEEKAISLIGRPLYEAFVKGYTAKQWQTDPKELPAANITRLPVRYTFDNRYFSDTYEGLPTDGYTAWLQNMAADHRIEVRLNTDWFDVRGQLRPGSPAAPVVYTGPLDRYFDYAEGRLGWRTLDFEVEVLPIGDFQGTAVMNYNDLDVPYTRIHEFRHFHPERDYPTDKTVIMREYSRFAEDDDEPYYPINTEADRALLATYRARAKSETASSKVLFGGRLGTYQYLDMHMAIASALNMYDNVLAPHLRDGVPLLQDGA
Numbers without * were called inactive; ? = inconclusive; . = not tested or not shown. An excerpt weighted towards active compounds, which were near 0.92% of everything screened.

SMILES	Rv3671c inh	RecA splice inh	Mtb hypoxia rep	FadD28 FP inh	Mtb UGM inh
Cc1cccc(NC(=O)Cn2c(=O)n3nc(CCn4nc(C)cc4C)nc3c3ccccc32)c1	-2	-2	1	9.0*	0
O=C1NC(c2ccc(-c3ccccc3[N+](=O)[O-])o2)C(C(=O)c2ccc(F)cc2)C(O)(C(F)(F)F)N1 (stereo not given)	-34	83*	8	-1	1
Cc1ccc(-n2[nH]c(C)c(/C=N/NC(=O)c3ccc(O)cc3O)c2=O)cc1	28	11	.	0	6
NCCCCC1NC(=O)C(CCC(=O)O)NC(=O)c2cc([N+](=O)[O-])cc(I)c2NCCC(C(N)=O)NC1=O (stereo not given)	.	.	11	.	.
COc1ccc(NC(=O)c2nc(S(=O)(=O)Cc3cccc(C)c3)ncc2Cl)c(OC)c1	5	4	12	-3	1
C(=Nn1cnnc1)c1cccs1	.	.	7	.	.
COc1cc(Cl)cc(C(c2c(C(=O)O)[nH]c3ccccc23)c2c(C(=O)O)[nH]c3ccccc23)c1O	10	0	0	33*	8
COc1cccc2c1C(=O)c1c(O)c3c(c(O)c1C2=O)C[C@@](O)(C(=O)CO)C[C@@H]3O[C@H]1C[C@H](N)[C@@H](O)[C@H](C)O1	37	-7	.	64*	38*
O=[N+]([O-])c1cc(C=NN2CCCCC2)ccc1Cl	.	.	14	.	.
Cc1sc2nc(SCC(=O)NCc3ccco3)n(C)c(=O)c2c1C	6	-4	16	-2	3
N#CC(c1ccccc1)C1CCN(Cc2ccccc2)CC1 (stereo not given)	2	3	15	-1	1
CN(Cc1c(C(=O)NN=Cc2c(F)cccc2Cl)nnn1-c1nonc1N)c1ccccc1	.	.	-3	.	.
CCc1[nH]nc2c1C1(CCN(C(=O)OCc3ccccc3)CC1)C(C#N)=C(N)O2	-11	28	11	0	-1
CS/C(=N\S(=O)(=O)c1ccc(N)cc1)NS(=O)(=O)c1cccs1	-3	-3	.	30*	-2
O=c1[nH][nH]c2c(N=Cc3ccccc3O)ccc(F)c12	.	.	0	16*	.
Cc1ccc(-n2ncc(Br)c(Br)c2=O)cc1	.	67*	15	1	.
CCCCn1c(N)c(N(CC)C(=O)c2ccco2)c(=O)[nH]c1=O	6	.	-4	-4	-1
COc1ccccc1NCC(=O)NN=Cc1sccc1C	.	.	-2	.	.
O=C1CC(c2cccnc2)=NN1c1ccccc1	-99	64*	0	-1	-1
O=C(NC(c1ccccc1)C1CC1C(=O)O)OCc1ccccc1 (stereo not given)	.	.	10	.	.
Cc1csc(NC(=O)CSc2nnc(NC(=O)NC(C)(C)C)s2)n1	-4	-3	4	12*	-1
CCOc1cc(/C=C2/C(=N)N3N=C(CC)SC3=NC2=O)ccc1OC(=O)c1ccco1	-2	21	-2	-3	-3
CNC(=S)NN=Cc1ccc(-c2cc([N+](=O)[O-])ccc2Cl)o1	.	.	3	.	.
COc1ccc(CC(=O)N/N=C(/C)CC(=O)N(C)c2ccccc2)cc1	1	30*	.	.	-2
CCc1cccc(NC(=O)Cn2c(=O)oc3cc(S(=O)(=O)N4CCOCC4)ccc32)c1	-3	0	-5	41*	0
SMILES	Rv3671c inh	RecA splice inh	Mtb hypoxia rep	FadD28 FP inh	Mtb UGM inh
O=C(O)c1cccc(N/N=C(\N=Nc2ccccc2)c2ccccc2)c1	19	41*	.	6	0
COc1ccc(N(C(=O)c2ccco2)C(C(=O)NC2CCCCC2)c2cccs2)cc1OC (stereo not given)	-5	3	9	-2	0
NC(=O)C[C@H](NC(=O)c1ccc(Cl)cc1)C(=O)OCc1ccccc1	8	.	28*	-4	1
CCC=CC(=O)N1CC2(CC(c3cccc(NC(=O)CC(c4ccccc4)c4ccccc4)c3)=NO2)CC1C(N)=O (stereo not given)	.	.	10	.	.
CCCOC(=O)c1ccc(OC(=O)c2ccco2)cc1	-2	37*	5	-2	-4
NN=C1CCCc2c1[nH]c1ccc([N+](=O)[O-])cc21	.	.	2	.	.
Cc1ccc(-c2nn(Cc3ccccc3)cc2C=CC(=O)O)cc1	.	.	9	.	.
Cc1cccc(C=Nn2c(C3CCCCC3)n[nH]c2=S)c1	.	.	3	.	.
[O-][n+]1c2ccccc2c2n1CCN1CCOC21c1ccc(Cl)cc1 (stereo not given)	-1	.	66*	1	2
COC(=O)C1=NN(C(=O)c2cccc(Br)c2)C(O)(c2ccc(Cl)cc2)C1 (stereo not given)	16	37*	0	0	0
Cc1c(C=NNC(=O)c2ccccc2O)c2ccccn2c1C(=O)c1ccc(F)cc1	.	.	-2	.	.
CCC(C(=O)NC1CCCCC1)n1c(SCc2ccccc2F)nc2ccncc21 (stereo not given)	3	-4	-5	9.3*	2
C=CCOC(=O)c1cc(-c2ccc(/C=C3\C(=O)NC(=O)C(C#N)=C3C)o2)ccc1Cl	.	.	9	20*	.
CCOc1ccc(-c2nc3ccccc3c(=O)o2)cc1	-2	2	16	-3	-1
Cc1cccc(NC(=O)CN2C(=O)S/C(=C\c3cc(C)n(C)c3C)C2=O)c1	-7	-3	4	34*	-3
CCN(CC)c1c([N+](=O)[O-])c(=O)n(C)c2ccccc12	3	-2	5	-3	-2
Cc1nc2ccc(C(=O)NN=Cc3ccccc3O)cc2[nH]1	.	.	3	.	.
CC1(C)c2[nH]c3ccccc3c2CC2C(=O)N(Cc3ccc(F)cc3)C(=O)N21 (stereo not given)	.	.	6	.	.
Cc1cc(C)cc(S(=O)(=O)c2cnc3ccccc3n2)c1	4	32*	10	-4	-1
CCC(C)Sc1ccc(C2N[C@@](CC(C)C)(C(=O)OC)C3C(=O)N(C)C(=O)C23)cc1 (stereo not given in full)	.	.	22	.	.
Cc1[nH][nH]c(=O)c1C(c1ccc(-c2ccc(Cl)c(C(=O)O)c2)o1)c1c(C)[nH][nH]c1=O	.	.	10	-2	.
CCc1cccc2c(C(=O)COC(=O)/C=C/c3ccc(O)c(OC)c3)c[nH]c12	-41	14	.	35*	0
O=C(O)CC(C(=O)O)N1C(=O)/C(=C/C=C/c2ccco2)SC1=S (stereo not given)	0	-1	7	?	-3
Cc1cc(Sc2nnc(/N=C/N(C)C)s2)c2ccccc2n1	3	36*	.	-5	0
CCC(/C=C1\Sc2ccc(OC)cc2N1CC)=C\c1sc2ccc(OC)cc2[n+]1CCCS(=O)(=O)[O-]	-419	-4	68*	-13	1
SMILES	Rv3671c inh	RecA splice inh	Mtb hypoxia rep	FadD28 FP inh	Mtb UGM inh
COc1ccc(NC(=O)C(C)N=C2NS(=O)(=O)c3ccccc32)cc1S(N)(=O)=O (stereo not given)	-4	.	26*	-4	4
CN1CCc2nc3sc(C(=O)NC(C)(C)C)c(N)c3cc2C1	-2	3	13	-1	2
COc1ccc(NC(=O)Nc2cccc3c2OC(CN(C)S(=O)(=O)c2cccs2)C(C)CN(C(C)CO)C3=O)cc1 (stereo not given)	.	.	2	.	.
COc1ccccc1NC(=O)CSc1nc2c(sc3ccccc32)c(=O)n1CCN(C)C	-6	35*	2	-3	1
COc1cccc(NC2=C(Cl)C(=O)OC2OC(=O)c2ccco2)c1 (stereo not given)	15	35*	11	-3	-2
CCc1cccc2c(C(=O)CN3C(=O)NC4(CCc5ccccc54)C3=O)c[nH]c12 (stereo not given)	-8	-2	-8	33*	-1
Cc1ccc(C=NNC(=O)Cn2cnc3ccccc32)cc1	.	.	3	.	.
